These results are taken from ChEMBL document CHEMBL3988442, “University of Dundee, Small-Polar-MMV Screening Library” (2021).

For some assays here: Potency and affinity values are given separately.

What all share (design): scale not given: direction of the effect not stated beside the values
Assay [1] deals with Protein translocase subunit SecA (Escherichia coli (strain K12)) (UniProt P10408). Kind of assay: Assay to Identify E. coli SecA ATPase Inhibitors. It counts as functional. Particulars: 30 µM.
In assay [2] the target is T1, Ubiquitin-activating enzyme e1, putative (Leishmania donovani (strain BPK282A1)) (UniProt E9BSI1).
T1 sequence (whole entry): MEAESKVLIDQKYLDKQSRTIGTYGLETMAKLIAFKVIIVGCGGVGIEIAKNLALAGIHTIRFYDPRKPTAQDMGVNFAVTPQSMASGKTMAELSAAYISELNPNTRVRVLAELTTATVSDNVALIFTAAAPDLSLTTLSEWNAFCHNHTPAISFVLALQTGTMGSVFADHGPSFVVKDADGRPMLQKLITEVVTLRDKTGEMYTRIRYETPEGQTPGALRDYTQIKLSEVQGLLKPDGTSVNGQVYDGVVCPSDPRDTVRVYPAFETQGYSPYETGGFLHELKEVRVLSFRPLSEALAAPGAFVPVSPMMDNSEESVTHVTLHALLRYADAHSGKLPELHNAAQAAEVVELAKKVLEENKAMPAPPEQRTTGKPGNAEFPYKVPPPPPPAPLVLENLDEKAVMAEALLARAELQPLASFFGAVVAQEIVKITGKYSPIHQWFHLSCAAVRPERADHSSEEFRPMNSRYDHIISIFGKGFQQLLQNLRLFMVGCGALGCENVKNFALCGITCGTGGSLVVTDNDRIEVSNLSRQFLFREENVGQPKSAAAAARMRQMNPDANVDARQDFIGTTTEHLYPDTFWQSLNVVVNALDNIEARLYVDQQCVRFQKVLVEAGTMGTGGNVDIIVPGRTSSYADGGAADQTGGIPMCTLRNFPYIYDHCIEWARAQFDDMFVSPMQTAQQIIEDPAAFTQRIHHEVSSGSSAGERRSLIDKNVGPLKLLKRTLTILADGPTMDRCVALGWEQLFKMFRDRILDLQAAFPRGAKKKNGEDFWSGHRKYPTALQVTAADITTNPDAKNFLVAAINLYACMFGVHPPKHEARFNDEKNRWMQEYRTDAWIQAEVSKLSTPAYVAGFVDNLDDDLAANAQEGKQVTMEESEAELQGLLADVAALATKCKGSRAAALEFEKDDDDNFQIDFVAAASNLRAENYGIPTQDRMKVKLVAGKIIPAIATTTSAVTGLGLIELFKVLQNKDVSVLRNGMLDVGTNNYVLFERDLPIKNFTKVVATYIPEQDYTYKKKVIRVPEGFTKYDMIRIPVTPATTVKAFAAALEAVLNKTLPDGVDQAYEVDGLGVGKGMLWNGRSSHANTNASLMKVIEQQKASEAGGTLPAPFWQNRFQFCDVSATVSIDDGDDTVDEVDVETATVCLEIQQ
Kind of assay: Leishmania donovani Ubiquitin Activating Enzyme (LdE1). The note with it: 30 µM. It counts as functional.

Assay [3] deals with AMP-activated protein kinase, AMPK (Homo sapiens) (UniProt P54646+O43741+P54619+Q9UGJ0+Q9Y478+Q13131+Q9UGI9). Nature of the assay: AMP-dependent Kinase enzyme assay. An in vitro enzyme assay that detects ADP turnover that is directly proportional to AMPK activity. This uses naive AMPK that is activated during the assay with MK-8722. Type of assay: functional. The note with it: 30 µM.

Assay [4] concerns the target Sialic acid-binding Ig-like lectin 9 (Homo sapiens) (UniProt Q9Y336). Nature of the assay: Hs-Siglec9 ALPHAscreen SOP 20170721. The note with it: 10 µM. (In general: Alpha assays give light when donor and acceptor beads are brought close together.)
The subject of assay [5] is Trypanosoma cruzi. Nature of the assay: Trypanosoma cruzi phosphomannomutase and mannose-1-phosphate guanylyltransferase assay. The note with it: 10 µM. It counts as functional.
For assay [6], the target named is T2, Arginase-2, mitochondrial (Homo sapiens) (UniProt P78540).
T2 sequence (whole entry): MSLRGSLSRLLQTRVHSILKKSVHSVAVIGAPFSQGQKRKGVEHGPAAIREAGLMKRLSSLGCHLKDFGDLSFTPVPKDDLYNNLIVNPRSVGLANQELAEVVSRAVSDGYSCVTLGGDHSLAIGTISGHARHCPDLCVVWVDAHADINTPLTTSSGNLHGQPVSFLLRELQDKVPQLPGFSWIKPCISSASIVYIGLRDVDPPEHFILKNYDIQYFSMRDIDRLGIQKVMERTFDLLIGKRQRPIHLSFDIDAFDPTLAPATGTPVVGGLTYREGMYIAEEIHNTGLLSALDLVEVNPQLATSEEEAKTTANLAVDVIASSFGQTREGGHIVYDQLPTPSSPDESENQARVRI
Nature of the assay: in vitro enzyme assay to detect the production of urea directly proportional to the activity of Arginase II. Further: in the data most compounds retested in dose-response had high values. It counts as functional. The note with it: 33.3 µM.

For assay [7], the target named is T3, Proteasome subunit beta (Trypanosoma cruzi) (UniProt O96673).
T3 sequence (whole entry): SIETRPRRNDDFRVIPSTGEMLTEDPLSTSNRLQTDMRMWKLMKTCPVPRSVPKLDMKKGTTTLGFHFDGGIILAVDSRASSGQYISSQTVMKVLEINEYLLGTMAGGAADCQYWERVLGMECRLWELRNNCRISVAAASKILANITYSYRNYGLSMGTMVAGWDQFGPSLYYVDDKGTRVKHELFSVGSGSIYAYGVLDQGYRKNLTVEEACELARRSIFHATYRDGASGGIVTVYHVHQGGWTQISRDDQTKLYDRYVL
Kind of assay: Trypanosoma cruzi proteasome chymotrypsin-like activity (TcProtChymo) assay. Further: in the data most compounds retested in dose-response had high values. It counts as functional. Particulars: 9.37 µM.

The species named for assay [8] is Homo sapiens. Kind of assay: To identify inhibition of the IFN signalling (Jak-Stat) pathway via expression of an eGFP reporter gene under the control of an IFN-stimulated response element (ISRE) containing MxA promoter. It counts as functional. Particulars: 30 µM. In general terms: In a reporter assay the amount or activity of a reporter protein is the signal.

For assay [9], the target named is T4, Tyrosyl-tRNA synthetase, putative (Trypanosoma cruzi (strain CL Brener)) (UniProt Q4DSP6).
T4 sequence (whole entry): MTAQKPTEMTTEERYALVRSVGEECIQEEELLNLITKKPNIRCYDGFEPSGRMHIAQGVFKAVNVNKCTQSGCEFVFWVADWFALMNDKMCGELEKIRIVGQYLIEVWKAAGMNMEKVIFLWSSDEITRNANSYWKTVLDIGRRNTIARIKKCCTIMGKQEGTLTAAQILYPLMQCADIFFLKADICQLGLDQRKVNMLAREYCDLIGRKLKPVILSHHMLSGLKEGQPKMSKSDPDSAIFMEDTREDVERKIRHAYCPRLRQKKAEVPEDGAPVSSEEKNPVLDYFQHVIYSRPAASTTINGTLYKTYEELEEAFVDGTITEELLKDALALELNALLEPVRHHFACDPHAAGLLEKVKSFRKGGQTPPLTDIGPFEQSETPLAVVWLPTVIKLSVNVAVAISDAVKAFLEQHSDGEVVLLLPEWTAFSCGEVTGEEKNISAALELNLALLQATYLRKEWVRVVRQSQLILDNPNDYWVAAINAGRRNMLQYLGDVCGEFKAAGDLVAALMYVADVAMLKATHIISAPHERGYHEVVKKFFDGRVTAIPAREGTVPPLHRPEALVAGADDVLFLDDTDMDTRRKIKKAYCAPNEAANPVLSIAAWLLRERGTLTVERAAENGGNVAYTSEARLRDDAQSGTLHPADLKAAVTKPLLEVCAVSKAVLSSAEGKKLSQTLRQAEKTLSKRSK
Kind of assay: Trypanosoma cruzi tyrosyl tRNA synthetase (TcYRS) _High Tyrosine SOP. Further: in the data most compounds retested in dose-response had high values. It counts as functional. Particulars: 30 µM.

The target of assay [10] is T4, Tyrosyl-tRNA synthetase, putative (Trypanosoma cruzi (strain CL Brener)). Kind of assay: Trypanosoma cruzi tyrosyl tRNA synthetase (TcYRS) SOP. The note with it: 30 µM. Type of assay: functional.
In assay [11] the target is Chromo domain-containing protein 1 (Saccharomyces cerevisiae (strain ATCC 204508 / S288c) (Baker's yeast)) (UniProt P32657). Kind of assay: ScCHD-1 Enzyme Inhibition Assay. Further: in the data most compounds retested in dose-response had high values. Type of assay: functional. Particulars: 30 µM.
Chromo domain-containing protein 1 (Saccharomyces cerevisiae (strain ATCC 204508 / S288c) (Baker's yeast)), sequence (P32657 whole entry, the tested form may be a part): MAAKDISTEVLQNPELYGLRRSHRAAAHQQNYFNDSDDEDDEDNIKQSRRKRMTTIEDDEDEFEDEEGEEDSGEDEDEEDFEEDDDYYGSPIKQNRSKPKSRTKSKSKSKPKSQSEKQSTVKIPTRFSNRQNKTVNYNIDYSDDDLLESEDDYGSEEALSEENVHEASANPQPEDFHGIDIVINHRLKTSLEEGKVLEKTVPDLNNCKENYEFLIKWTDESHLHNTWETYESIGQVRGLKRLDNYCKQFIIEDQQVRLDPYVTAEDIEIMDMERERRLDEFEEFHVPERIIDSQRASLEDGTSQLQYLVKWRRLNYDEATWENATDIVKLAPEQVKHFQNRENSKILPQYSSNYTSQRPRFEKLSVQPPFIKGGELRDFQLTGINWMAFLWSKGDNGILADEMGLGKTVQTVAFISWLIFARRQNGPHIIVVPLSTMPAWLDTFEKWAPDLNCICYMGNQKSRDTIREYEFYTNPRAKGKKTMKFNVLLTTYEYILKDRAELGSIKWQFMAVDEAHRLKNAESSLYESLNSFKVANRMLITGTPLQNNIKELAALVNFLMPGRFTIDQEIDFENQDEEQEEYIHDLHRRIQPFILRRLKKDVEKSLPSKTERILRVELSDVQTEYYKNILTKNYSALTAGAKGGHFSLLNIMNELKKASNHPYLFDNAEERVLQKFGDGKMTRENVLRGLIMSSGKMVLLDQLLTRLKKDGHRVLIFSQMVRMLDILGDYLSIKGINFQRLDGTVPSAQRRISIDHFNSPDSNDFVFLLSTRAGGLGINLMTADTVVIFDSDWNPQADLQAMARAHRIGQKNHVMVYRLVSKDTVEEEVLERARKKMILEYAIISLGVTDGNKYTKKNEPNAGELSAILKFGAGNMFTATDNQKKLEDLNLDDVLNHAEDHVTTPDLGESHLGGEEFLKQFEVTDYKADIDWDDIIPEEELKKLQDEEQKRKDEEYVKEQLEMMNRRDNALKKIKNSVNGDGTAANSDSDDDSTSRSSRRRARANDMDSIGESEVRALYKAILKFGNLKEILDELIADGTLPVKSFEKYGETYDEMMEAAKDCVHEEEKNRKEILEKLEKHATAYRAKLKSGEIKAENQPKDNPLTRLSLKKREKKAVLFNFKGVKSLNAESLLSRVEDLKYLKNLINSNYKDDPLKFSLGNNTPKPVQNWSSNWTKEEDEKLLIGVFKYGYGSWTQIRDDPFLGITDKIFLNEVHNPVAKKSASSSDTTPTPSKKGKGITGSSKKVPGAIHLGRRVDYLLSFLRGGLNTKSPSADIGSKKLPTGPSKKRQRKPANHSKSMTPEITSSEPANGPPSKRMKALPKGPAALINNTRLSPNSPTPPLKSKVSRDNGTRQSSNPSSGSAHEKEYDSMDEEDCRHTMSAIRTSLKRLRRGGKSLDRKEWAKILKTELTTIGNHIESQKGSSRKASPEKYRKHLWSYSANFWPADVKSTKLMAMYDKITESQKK

Protein translocase subunit SecA (Escherichia coli (strain K12)), sequence (P10408 whole entry): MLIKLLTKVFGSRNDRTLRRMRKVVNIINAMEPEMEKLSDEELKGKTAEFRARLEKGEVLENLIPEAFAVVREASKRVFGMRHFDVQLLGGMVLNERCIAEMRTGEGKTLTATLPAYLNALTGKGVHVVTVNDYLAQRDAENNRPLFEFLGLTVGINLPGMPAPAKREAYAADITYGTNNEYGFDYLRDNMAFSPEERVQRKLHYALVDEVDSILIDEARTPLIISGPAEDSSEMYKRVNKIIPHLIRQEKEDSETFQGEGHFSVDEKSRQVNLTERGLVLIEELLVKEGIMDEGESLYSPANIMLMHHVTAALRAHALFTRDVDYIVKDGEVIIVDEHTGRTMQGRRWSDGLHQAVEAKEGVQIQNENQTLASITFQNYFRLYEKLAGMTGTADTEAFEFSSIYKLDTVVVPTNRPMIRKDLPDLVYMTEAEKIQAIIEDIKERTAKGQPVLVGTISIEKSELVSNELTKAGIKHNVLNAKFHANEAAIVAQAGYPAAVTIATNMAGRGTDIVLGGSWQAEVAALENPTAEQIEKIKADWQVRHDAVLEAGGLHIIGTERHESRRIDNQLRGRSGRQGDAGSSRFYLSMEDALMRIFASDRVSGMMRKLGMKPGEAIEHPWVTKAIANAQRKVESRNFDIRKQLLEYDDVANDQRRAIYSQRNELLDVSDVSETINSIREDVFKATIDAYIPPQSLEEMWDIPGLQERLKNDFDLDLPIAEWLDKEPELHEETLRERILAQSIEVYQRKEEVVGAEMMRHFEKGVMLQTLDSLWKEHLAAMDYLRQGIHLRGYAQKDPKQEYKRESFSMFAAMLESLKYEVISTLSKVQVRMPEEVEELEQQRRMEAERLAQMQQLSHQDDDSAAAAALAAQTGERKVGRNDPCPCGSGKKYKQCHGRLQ
Sialic acid-binding Ig-like lectin 9 (Homo sapiens), sequence (Q9Y336 whole entry): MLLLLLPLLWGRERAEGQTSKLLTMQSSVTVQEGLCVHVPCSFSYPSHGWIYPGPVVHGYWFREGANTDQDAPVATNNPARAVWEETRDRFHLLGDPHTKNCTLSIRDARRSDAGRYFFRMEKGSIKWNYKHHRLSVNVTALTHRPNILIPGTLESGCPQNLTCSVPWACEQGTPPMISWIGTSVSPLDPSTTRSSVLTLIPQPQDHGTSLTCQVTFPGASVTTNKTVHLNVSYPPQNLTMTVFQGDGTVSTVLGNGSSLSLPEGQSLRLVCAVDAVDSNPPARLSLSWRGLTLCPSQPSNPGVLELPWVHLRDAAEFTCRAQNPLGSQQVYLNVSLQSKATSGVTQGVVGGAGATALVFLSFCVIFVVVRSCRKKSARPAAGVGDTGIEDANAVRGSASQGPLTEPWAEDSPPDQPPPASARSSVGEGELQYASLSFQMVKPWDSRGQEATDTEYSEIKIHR

For `c1cnn(CC2CCCCN2c2ncnc3sccc23)c1` (stereo not given), the Percent Effect in assay [1] was -7.65%; in [2] it was -5.33%; in assay [3] it was 0.901%; in [4], 5.7%; in [5], -2.63%; in assay [6], -1.56%. Moreover, the Percent Effect in [7] was 6.45%; in assay [8] it was 29.1%; in assay [9], -0.546%; in assay [10], -1.24%; in assay [11], -3.05%.
In the case of `O=C(c1ccc(C2CCCO2)s1)N1CCS(=O)(=O)CC1` (stereo not given), the Percent Effect in [1] was -1.4%; in assay [2] it was 18.9%; in [3], -2.69%; in [4], 22.7%; in [5], 9.07%; in assay [6], 1.91%. In addition, the Percent Effect was 17.1% in assay [7]; 6.53% in assay [8]; 4.76% in [9]; 17.1% in assay [10]; -2.6% in assay [11].
Consider `CCc1nnc(Nc2cccc(C3CCN(CCO)CC3)n2)s1`, for which the Percent Effect in [1] was -7.83%; in assay [2], 12.2%; in assay [3] it was 0.559%; in assay [4], 1.33%; in assay [5], 1.58%; in [6], -2.55%. Moreover, the Percent Effect in [7] was 14%; in [8], 24%; in [9], 2.15%; in assay [10], 11.7%; in [11] it was -26.9%.
In the case of `CN(C)C(=O)C1(CCCc2ccncc2)CCCN1` (stereo not given), the Percent Effect is -1.15% in assay [1]; 23% in assay [2]; -1.94% in [3]; -4.7% in assay [4]; 0% in assay [5]; -3.48% in assay [6]. Further, the Percent Effect in assay [7] was 26.1%; in assay [8], 4.91%; in [9], 5.38%; in [10] it was 14.3%; in assay [11] it was -22.2%.
For `COc1ccc(C2=CCN(C(=O)CN(C)CC(C)C#N)CC2)cc1` (stereo not given), the Percent Effect in [1] is -8.6%; in assay [2], -12.7%; in assay [3] it was -4.45%; in assay [4], 7.49%; in assay [5], 10.5%; in assay [6], -6.84%. Also, the Percent Effect in [7] was 0.901%; in assay [8] it was 10.5%; in assay [9], 7.39%; in assay [10], 13.9%; in assay [11] it was -8.15%.
On to `NCc1cnn(-c2ccccc2C(=O)NCc2ccncc2)c1`, for which the Percent Effect in assay [1] was -3.81%; in assay [2], 6.76%; in [3], 13.5%; in assay [4], -2.83%; in assay [5] it was -2.96%; in [6] it was -0.232%. In addition, the Percent Effect in assay [7] was 6.08%; in assay [8] it was 6.53%; in assay [9], 3.23%; in [10], 11.7%; in assay [11] it was -5.06%.
For `Fc1cccc(-c2nc(CN3CCOC(Cn4cccn4)C3)co2)c1` (stereo not given), the Percent Effect in assay [1] was -5.98%; in assay [2], 2.7%; in [3], -6.81%; in assay [4], 3.19%; in assay [5] it was -2.36%; in assay [6] it was 4.81%. The Percent Effect in assay [7] is 4.68%; in assay [8], -1.08%; in [9], 7.39%; in assay [10] it was 6.17%; in [11], -3.05%.
Regarding `Cc1noc(C)c1CN1CC[C@@H](OCC2CC2)[C@@H](Cc2ccccc2)C1`, the Percent Effect was -3.38% in assay [1]; 13.3% in assay [2]; 8.95% in [3]; -2.52% in assay [4]; 3.15% in assay [5]; 1.63% in assay [6]. In addition, the Percent Effect in [7] was 14%; in assay [8], 1.91%; in assay [9], 5.32%; in [10], 14.1%; in assay [11], -5.06%.
For `Cc1cnn(CC2CN(Cc3cccc(OCC(N)=O)c3)CCO2)c1` (stereo not given), the Percent Effect in [1] was -3.33%; in [2] it was -5.2%; in assay [3], 0.653%; in assay [4], 4.26%; in assay [5] it was -7.3%; in assay [6], 5.34%. In addition, the Percent Effect is -2.53% in [7]; 23.4% in [8]; 3.88% in assay [9]; -2.44% in [10]; 1.45% in assay [11].
Consider `Cc1n[nH]c(C)c1NC(=O)CN1CCc2c(nc(C3CC3)n2C)C1`, for which the Percent Effect in assay [1] was -1.39%; in assay [2], 20.8%; in [3] it was -6.42%; in [4] it was -4.94%; in [5], -9.36%; in assay [6], 0%. In addition, the Percent Effect was 10.6% in [7]; 37.3% in assay [8]; 3.88% in [9]; 2.44% in assay [10]; -7.54% in assay [11].
